Results reported in the supplement of paper PMC6897291.

Test system: U-2932
Test: growth inhibition by drug alone (1 - RLU/untreated control) (fraction); higher = stronger inhibition
Conditions: 177Lu-lilotomab satetraxetan 0 ug/ml
Protocol: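 U-2932 ABC-DLBCL cells were pretreated or not for 18 h with 1 ug/ml 177Lu-lilotomab satetraxetan (600 MBq/mg), washed and seeded (3000 cells/well) on 384-well plates pre-printed with the Selleck Cambridge Cancer Compound library. Viability was read by RealTime-Glo luminescence on days 3-6 after seeding. Effect = 1 - RLU/mean RLU of the 48 untreated no-drug control wells per plate; Bliss score = (M-E)/(1-Fa), with E the expected Bliss-additive effect.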

Compound	growth inhibition by drug alone (10 nM, time (day): 3)	growth inhibition by drug alone (10 nM, time (day): 4)	growth inhibition by drug alone (10 nM, time (day): 5)	growth inhibition by drug alone (10 nM, time (day): 6)	growth inhibition by drug alone (1000 nM, time (day): 3)	growth inhibition by drug alone (1000 nM, time (day): 4)	growth inhibition by drug alone (1000 nM, time (day): 5)	growth inhibition by drug alone (1000 nM, time (day): 6)
C=CCc1cccc(/C=N/NC(=O)CN2CCN(Cc3ccccc3)CC2)c1O	0.126	0.104	0.0863	0.00412	0.161	0.136	0.0263	-0.0573
CC[C@@H]1C(=O)N(C)c2cnc(Nc3ccc(C(=O)NC4CCN(C)CC4)cc3OC)nc2N1C1CCCC1	0.821	0.844	0.867	0.907	0.953	0.973	0.981	0.984
C=CC[C@@H]1/C=C(\C)C[C@H](C)C[C@H](OC)[C@H]2O[C@@](O)(C(=O)C(=O)N3CCCC[C@H]3C(=O)O[C@H](/C(C)=C/[C@@H]3CC[C@@H](O)[C@H](OC)C3)[C@H](C)[C@@H](O)CC1=O)[C@H](C)C[C@@H]2OC [FK-506 (Tacrolimus)]	0.267	0.364	0.442	0.532	0.227	0.39	0.449	0.553
O=c1oc2c(O)c(O)cc3c(=O)oc4c(O)c(O)cc1c4c23 [Ellagic acid]	-0.0386	-0.0333	-0.0157	0.0286	-0.0768	-0.0331	-0.0763	-0.143
CC(C)n1nc(-c2ccc3oc(N)nc3c2)c2c(N)ncnc21	0.366	0.275	0.188	0.215	0.912	0.912	0.917	0.929
